Compound activity: PubChem BioAssay, National Center for Advancing Translational Sciences (NCATS)
TGFb inhibitor: blocks TGF-b signaling; 410,000 tested, 1.2% active; Potency, µM (top dose mostly 46.1 µM), for the others: at the highest dose activity, negative = inhibition, most hits filed as inhibitors; AID 588855; HepG2 CAGA-GFP TGF-b/SMAD3 reporter, GFP fluorescence, 18 h; TGF-beta stimulated, 500 pg/mL final; further: potency means the concentration at half of the fitted maximal effect; on the % scale 0 is the no-effect control and ±100 the full control effect; nearly all actives have a fitted effect of over 65% in size
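Read-out: total well GFP (ex488/em500-530) summed from mean per-cell fluorescence. Cells: HEPG2 CAGA-GFP, 1% FBS DMEM, 18 h at 37 degrees C with 500 pg/mL final TGF-beta. Unstimulated wells served as the full-inhibition control; stimulated DMSO wells = 0%.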
TDP1 inh: TDP1 (human) enzyme inhibition; Q9NUW8; recombinant TDP1, AlphaScreen DNA substrate cleavage; Potency, µM (doses to about 130 µM), inactives show at the top dose activity change, negative = inhibition, hits mostly inhibitors; 350,000 tested, 0.28% active; AID 485290; further: potency means the concentration at half of the fitted maximal effect; on the % scale 0 is the no-effect control and ±100 the full control effect; nearly all actives have a fitted effect of over 40% in size
Target sequence (Q9NUW8 whole entry, looked up): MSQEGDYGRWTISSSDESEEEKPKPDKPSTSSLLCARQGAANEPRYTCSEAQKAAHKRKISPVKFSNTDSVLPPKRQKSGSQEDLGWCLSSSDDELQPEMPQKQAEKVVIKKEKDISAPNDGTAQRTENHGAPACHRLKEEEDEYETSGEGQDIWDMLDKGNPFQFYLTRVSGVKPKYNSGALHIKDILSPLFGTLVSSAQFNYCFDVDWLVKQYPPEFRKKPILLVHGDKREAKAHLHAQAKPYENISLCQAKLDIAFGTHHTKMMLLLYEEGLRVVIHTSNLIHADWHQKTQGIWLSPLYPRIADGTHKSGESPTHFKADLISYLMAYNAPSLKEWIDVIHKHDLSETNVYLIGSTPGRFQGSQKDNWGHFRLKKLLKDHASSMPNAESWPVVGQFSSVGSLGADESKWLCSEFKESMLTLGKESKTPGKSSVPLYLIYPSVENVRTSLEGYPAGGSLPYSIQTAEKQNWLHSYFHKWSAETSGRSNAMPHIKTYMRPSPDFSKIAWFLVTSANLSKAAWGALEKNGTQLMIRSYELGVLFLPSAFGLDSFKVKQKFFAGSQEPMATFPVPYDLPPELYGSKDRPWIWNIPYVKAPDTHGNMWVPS
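E. coli-derived human Tdp1, 1 nM final. Cpd preinc 15 min RT; substrate 15 nM final, 5 min RT; AS bead mix 10 ug/ml final, 10 min RT. Signal loss = tyrosine-FITC cleavage. No-enzyme wells = max signal.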
TDP1 cell noCPT: qHTS for Inhibitors of human tyrosyl-DNA phosphodiesterase 1 (TDP1): qHTS in cells in absence of CPT; 420,000 tested, 15% active; Potency, µM (doses to about 46.2 µM), inactives show at the top dose activity change, negative = growth inhibition, most hits filed as inhibitors; AID 686978, 2013; DT40 Tdp1-/- hTDP1 cells, no CPT, ATP luminescence, 48 h; further: potency means the concentration at half of the fitted maximal effect; on the % scale 0 is the no-effect control and ±100 the full control effect; nearly all actives have a fitted effect of over 55% in size
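A cellular qHTS used chicken DT40 cells lacking endogenous Tdp1 but carrying stably transfected human TDP1. Compounds were applied without camptothecin, and cell growth kinetics were judged by ATP-dependent luminescence after ≥48 hr.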
TDP1 cell CPT: growth inhibition of DT40 Tdp1-/-;hTDP1 cells with camptothecin (screen for TDP1 inhibitors); chicken DT40 Tdp1-/-;hTDP1 cells + 20 nM CPT, ATP luminescence, 48 h; Potency, µM (titrated, usually from 46.2 µM), inactives show at the top dose activity change, negative = growth inhibition, usual class: inhibitors; 420,000 tested, 12% active; AID 686979; further: potency means the concentration at half of the fitted maximal effect; on the % scale 0 is the no-effect control and ±100 the full control effect; nearly all actives have a fitted effect of over 55% in size
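Chicken DT40 Tdp1-/- cells stably complemented with human TDP1 were seeded at 400 cells/well in medium containing 20 nM camptothecin, exposed to pin-transferred compounds, and grown at 37 °C for at least 48 hr. Viability was read as ATP luminescence.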
HepG2 viability: counter-screen for TGF-b inhibitors: cytotoxicity in HepG2 cells. Potency, µM (highest dose often 46.1 µM), inactives show top-dose activity change, negative = cytotoxicity, hits mostly cytotoxic. 410,000 tested, 0.76% active. HepG2 CAGA-GFP viability, ATP luminescence, 18 h. AID 588856; further: potency means the concentration at half of the fitted maximal effect
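HepG2 CAGA-GFP cells (1000/well, DMEM with 1% FBS) received compound, then TGF-beta at 500 pg/mL final, and were incubated 18 hours at 37 degrees C. Viability was read by CellTiter-Glo luminescence. Media-only wells were set as complete cell-killing and DMSO as no toxicity.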
IL1B secr inh: inhibitors of inflammasome signaling (IL-1 beta secretion); THP-1 LPS/ATP IL-1B secretion, AlphaLISA, 16 h; active compounds read low; activity change, % at 57.5 µM; 360,000 tested, 4.7% active; AID 743279; in the data active means activity change below about -50%; inconclusive means mostly about -30% to -49%; further: on the % scale 0 is the no-effect control and ±100 the full control effect
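Secreted IL-1B measured by AlphaLISA bead assay after 16 h compound exposure of THP-1 cells; compounds (final up to 57.5 uM) added 1 h before LPS (250 ng/mL) and ATP (1.25 mM) stimulation; lower signal means less secretion.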
* marks the source's active call; other numbers are inactive results; ? = inconclusive; · = not tested or not shown; [ ] = dose if it differs, or a comment. Rows were chosen to be rich in hits. Some 19% of all compounds tested hit in one or more screens of this group. Unless noted, the call rests on the fitted dose curve; in most records, active means well fitted curve in the direction sought with a large enough effect; inconclusive means small, poorly fitted or top-dose-only effect, or another doubt; inactive means no such curve, though single readings can be large; an effect the other way counts as inactive or inconclusive.

SMILES	TGFb inhibitor	TDP1 inh	TDP1 cell noCPT	TDP1 cell CPT	HepG2 viability	IL1B secr inh
COc1cc(C#Cc2c(-c3cncn3C)n(C)c3ccc(-c4ccc(CN5CCOCC5)cc4)cc23)cc(OC)c1	?	4%	8.2µM*	5.8µM*	1%	-26
O=[N+]([O-])c1ccccc1/C=N/NC1=NCCN1	4%	·	-8%	2%	4%	-7
COC(=O)c1cccc(C(=O)NCc2nc(-c3ccccc3NC(C)=O)oc2C)c1	·	·	-14%	5%[9.04 µM]	·	·
C#CCOc1ccc(-c2nnc(Nc3cccc(C)c3)c3ccccc23)cc1	?	·	?	?	-31%	·
O=C(c1ccco1)N1CCC2(CCCN(c3ccccc3)C2)CC1	·	·	?	-5%	·	·
CC(C)=CCC/C(C)=C/CNC(=O)C[C@H]1C[C@H](C(=O)N(C(C)C)C(C)C)[C@@]2(C)c3[nH]c4cc(CCC(=O)N(C)C)ccc4c3CCN2C1=O	?	3%[56.1 µM]	9.2µM*	10µM*	-98%	-67*
CCN(c1ccccc1)S(=O)(=O)c1ccc(Cl)c(C(=O)N(CC2CCCO2)C2CCS(=O)(=O)C2)c1 (centres undefined)	-4%	0%	21µM*	?	-12%	-11
COc1ccc(-c2cc(C(=O)NNC(=O)c3csc(N4CCOCC4)n3)c3ccccc3n2)cc1OC	-3%	3%[0.505 µM]	16µM*	21µM*	6%	-16
O=C(NCc1ccc(F)cc1)N1CCN(C(=O)c2ccccc2)CC1	2%	-3%[56.1 µM]	-26%	-11%	-20%	-4
CCOC(=O)c1c(C)nc2ccccc2c1-c1ccccc1	-14%	0%	18µM*	?	-63%	-1
CCN(CC)c1nn2c(=O)c(C(=O)NCCc3cccc(C)c3)cnc2s1	0%	5%	?	?	-43%	·
CCc1ccc(S(=O)(=O)N(C(C)=O)c2ccc3oc4c(c3c2)CCCC4)cc1	13%	·	·	·	-25%	·
CC(=O)Nc1ccc(NS(=O)(=O)c2c(C(=O)N3CCCCCC3)c(C)n(C)c2C)cc1	1%	8%	1%	6%	-14%	·
CCN(CC)c1ncnc2c1cnn2Cc1ccc(Cl)cc1	-15%	6%	?	21µM*	6%	?
CC(=O)Nc1cc(-c2ccccc2N(C)C)cn2c(-c3ccc(S(C)(=O)=O)cc3)cnc12	27%	·	18µM*	?	-23%	-12
COc1cc(OC)cc(-c2c(Sc3ccccc3)c3cc(-c4cnc(OC)nc4)ccc3n2C)c1	·	·	-29%	-13%	·	20
c1nc(C2CCCCC2)cc2cc3c(cc12)OCO3	-28%	-1%	21µM*	?	-16%	30
C=CCn1c(COc2ccccc2)nnc1SCC(=O)N/N=C/c1cc(Cl)ccc1O	?	9%	?	?	-20%	47
CC(C)NCC(O)Cn1c2c(c3ccccc31)CCc1c-2cnn1-c1ccccc1 (centres undefined)	?	7%	5.8µM*	3.7µM*	-101%	-16
CCN(CC)C(=O)C1=C(C)N(Cc2ccc(C(C)(C)C)cc2)C(=O)C(CC(=O)NCCN2CCOCC2)C1 (centres undefined)	-22%	·	-26%	-25%	-32%	-25
CCOC(=O)CS(=O)(=O)c1ccc(O)cc1	22%	-5%	-1%	-1%	32%	-92*
O=C(CSc1ccccc1)Nc1ccc(-c2nc3ccccc3[nH]2)cc1	?	-4%	10µM*	23µM*	16µM*	2
COc1ccccc1N(C)S(=O)(=O)c1ccc(C(=O)Nc2nccs2)cc1	-24%	1%	6.5µM*	?	-22%	-8
Cc1ccc(N(C(=O)CNC(=O)c2ccco2)C(C(=O)NC2CCCC2)c2ccncc2)c(C)c1 (centres undefined)	28%	4%[0.0935 µM]	4%	14%	4%	3
O=C(CN1C(=O)C2CCCCC2C1=O)Nc1nc(-c2ccccn2)cs1 (centres undefined)	-13%	2%	10µM*	12µM*	0%	50
SMILES	TGFb inhibitor	TDP1 inh	TDP1 cell noCPT	TDP1 cell CPT	HepG2 viability	IL1B secr inh
CC(C)c1nc2ccc(Br)cn2c1NC1CCCC1	-1%	0%	-1%	-2%	-11%	17
CCOC(=O)c1c(NC(=O)C2C3CCC(O3)C2C(=O)O)sc(C)c1-c1ccc(C)cc1 (centres undefined)	14%	2%	-3%	-17%	2%	16
COc1cccc(C2=NOC(C(=O)NCc3cccs3)C2)c1 (centres undefined)	-18%	1%	15µM*	21µM*	-16%	15
O=C(NCc1nnc2c(C(F)(F)F)cc(Cl)cn12)c1ccc2c(c1)OCO2	7%	3%	-24%	-21%	10%	-4
COc1cc(NC(=O)c2ccc(S(=O)(=O)N(C)c3ccccc3OC)cc2)cc(OC)c1	-23%	1%	21µM*	18µM*	10%	-3
O=C1c2ccccc2C(=O)c2[nH]c(=O)[nH]c21	1µM*	·	1.8µM*	2.1µM*	1.4µM*	?
Cc1ccc(C(=O)NCCc2nnc3ccc(N4CCCC4)nn23)cc1	-4%	2%	-9%	-2%	10%	8
CC1Cc2ccccc2N1C(=O)c1ccc2nccnc2c1 (centres undefined)	-1%	3%	-2%	-12%	4%	7
COc1ccc(C(=O)c2c(N)sc3c2CCN(C(=O)OC(C)(C)C)C3)cc1	?	·	-62%	15µM*	-2%	·
O=C(Nc1cccc(Cl)c1Cl)c1cc(S(=O)(=O)N2CCCCC2)ccc1F	31%	-5%	?	?	7%	·
C[C@@H](C(=O)NC1CCN(Cc2ccccc2)CC1)N1C(=O)N2CCc3c([nH]c4ccccc34)[C@@]2(C)C1=O	?	·	?	23µM*	-27%	-18
C[C@@H]1COC(=O)[C@H](Cc2ccc(F)cc2)CC/C=C/C[C@@H](CC(=O)N[C@@H](CO)Cc2ccccc2)C(=O)N1	-3%	0%	26µM*	?	-13%	6
O=C(CSc1nnc(-c2cnccn2)n1Cc1ccco1)c1ccc(Cl)cc1	0%	5%	?	23µM*	0%	-7
CS(=O)(=O)Nc1cccc(NC(=O)c2ccc(-c3ccc(F)c(F)c3)c3ccoc23)c1	?	·	?	?	-28%	?
CCOC(=O)C1=C(C)N(C)C(=O)NC1c1cccc2ccccc12 (centres undefined)	0%	·	26µM*	?	-1%	51
O=C(Nc1cccnc1)c1cc(-c2ccccc2)on1	-4%	2%[56.1 µM]	-25%	-21%	-13%	21
COc1cc(NC(=O)C2=CC(c3ccc(F)cc3)=NS(=O)(=O)N2C)cc(OC)c1OC	0%	9%	23µM*	?	3%	·
COc1cc2c(cc1OC)C(NNC(=O)c1ccc(Br)o1)=NC(C)(C)C2	-26%	3%	?	21µM*	2%	0
